According to PubChem BioAssay (Tox21):
Records with an inconclusive call do not appear. Activity calls are given as the source filed them. Unless noted, the call rests on the fitted dose curve.

Legend:
[1] = Nuclear factor erythroid 2-related factor 2/antioxidant responsive element (Nrf2/ARE) small molecule agonists: qHTS cell viability counter screen in human keratinocytes (AID 1919968; active means well fitted curve in the direction sought with a large enough effect in the repeat runs; an effect the other way counts as inactive or inconclusive; further: nearly all actives have a fitted effect of over 55% in size)
Method in brief: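 Seed 1,500 KeratinoSens cells per well, then incubate 5 h at 37 C/5% CO2. Add compounds in DMSO and incubate 23 h. Add CellTiter-Fluor, wait 1 h and read fluorescence.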

[2] = Nuclear factor erythroid 2-related factor 2/antioxidant responsive element (Nrf2/ARE) small molecule agonists: luciferase reporter gene qHTS assay in human keratinocytes (AID 1919969); further: nearly all actives have a fitted effect of over 35% in size; further: potency means the concentration at half of the fitted maximal effect
[3] = target: Gonadotropin-releasing hormone receptor (Homo sapiens) (UniProt P30968); assay: Human gonadotropin-releasing hormone receptor (GnRHR) small molecule agonists, calcium flux assay in GnRHR-HEK293 cells (AID 1920063); further: nearly all actives have a fitted effect of over 35% in size
Method in brief: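 Cells: HEK293 stably expressing human GnRHR. Steps: overnight (18 h) culture, 1 h calcium dye loading at 37 C, compound addition, kinetic fluorescence read at 480/540 nm. Each compound tested at 15 concentrations in triplicate.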

[4] = target: KiSS-1 receptor (Homo sapiens) (UniProt Q969F8); assay: Human kisspeptin (KISS1R) small molecule agonists, calcium flux assay in KISS1R-HEK293 cells (AID 1920064; active means well fitted curve in the direction sought with a large enough effect in the repeat runs; an effect the other way counts as inactive or inconclusive)
Method in brief: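 Cells plated and incubated 18 h; dye added, 1 h at 37 C; compounds in DMSO pinned in; signal read at 480/540 nm every second for 3 min. Each compound tested at 15 concentrations in triplicate.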

[5] = G protein-coupled receptor (GPCR) small molecule agonists, calcium flux assay: HEK293 wild type cell line counter screen (AID 1920065)
Method in brief: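 Counter-screen of the Tox21 10K library for non-specific calcium release: dye-loaded cells received compounds in DMSO and were monitored by kinetic fluorescence (480/540 nm, 3 min). Fifteen concentrations, run in triplicate.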

[6] = p53 small molecule agonists, cell-based qHTS assay with human liver microsomes (AID 1963577);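 further: p53 response element beta-lactamase reporter cells with liver microsomes plus NADPH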
Method in brief: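 p53RE-bla cells; 5 h settle, 37 C/5% CO2; cpd + HLM 0.5 mg/mL + NADPH 0.5 mg/mL (final); 16 h 37 C; LiveBLAzer 2 h RT dark; fluorescence readout.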

[7] = p53 small molecule agonists, cell-based qHTS assay with rat liver microsomes (AID 1963578)
Method in brief: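 Rat liver microsome activation: microsomes 0.5 mg/mL, NADPH 0.5 mg/mL final; p53RE-bla cells, 16 h 37 C; LiveBLAzer readout, 2 h RT dark.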

[8] = p53 small molecule agonists, cell-based qHTS assay with human liver microsomes: qHTS cell viability counter screen (AID 1963579); further: nearly all actives have a fitted effect of over 45% in size; further: potency means the concentration at half of the fitted maximal effect
Method in brief: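 Luminescent CellTiter-Glo read-out, 30 min at room temperature, gauged cytotoxicity in p53RE-bla cells exposed 16 h at 37 C to DMSO-dissolved compounds with metabolic activation by human liver microsomes and NADPH, each 0.5 mg/mL final.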

[9] = p53 small molecule agonists, cell-based qHTS assay with rat liver microsomes: qHTS cell viability counter screen (AID 1963580); further: nearly all actives have a fitted effect of over 45% in size
Method in brief: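 p53RE-bla HCT-116 cells (4,000/well) rested 5 h at 37 C, then given Tox21 compounds in DMSO with rat liver microsomes (0.5 mg/mL final) plus NADPH (0.5 mg/mL final) for 16 h at 37 C. Viability read by CellTiter-Glo luminescence after 30 min at room temperature.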

[10] = p53 small molecule agonists, cell-based qHTS assay: qHTS cell viability counter screen (AID 1963581); further: nearly all actives have a fitted effect of over 45% in size
Method in brief: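 Cells: HCT-116 with p53 response element-driven beta-lactamase. Treatment: 16 h, 37 C, compounds in DMSO. Read: CellTiter-Glo luminescence after 30 min RT.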

[11] = p53 small molecule agonists, cell-based qHTS assay (AID 1963582; active means well fitted activation curve with a large enough effect in the signal ratio in the repeat runs, not every such curve was filed as active; the % refers to the signal ratio)
Method in brief: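 Quantitative HTS in p53RE-bla cells: after a 5 h settling period, compounds delivered in DMSO were left on cells for 16 h at 37 C, and reporter induction was measured as fluorescence following 2 h substrate loading.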

[12] = target: 5-hydroxytryptamine receptor 2A (Homo sapiens) (UniProt P28223); assay: 5-hydroxytryptamine receptor 2A (HTR2A) small molecule antagonists, cell-based qHTS assay (AID 1963586); further: nearly all actives have a fitted effect of over 45% in size
Method in brief: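 Antagonist-mode intracellular calcium assay: DOI (4 nM) added after 5 min compound pre-incubation at room temperature to dye-loaded HTR2A-CHO cells. Fluorescence followed for 3 min, sampled every second.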

[13] = target: 5-hydroxytryptamine receptor 2A (Homo sapiens) (UniProt P28223); assay: 5-hydroxytryptamine receptor 2A (HTR2A) small molecule agonists, cell-based qHTS assay (AID 1963587); further: nearly all actives have a fitted effect of over 30% in size
Method in brief: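 HTR2A-CHO cells, plated 18 h at 37 C/5% CO2, dye-loaded 1 h at 37 C; compounds in DMSO added by pin tool (agonist mode). Intracellular calcium flux read as kinetic fluorescence on FDSS over 2 min at 1 s intervals.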

[14] = target: Muscarinic acetylcholine receptor M1 (Homo sapiens) (UniProt P11229); assay: Cholinergic receptor muscarinic 1 (CHRM1) small molecule antagonists, cell-based qHTS assay (AID 1963588); further: nearly all actives have a fitted effect of over 40% in size
Method in brief: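 CHRM1-CHO calcium-flux assay, antagonist mode. Cells were seeded 18 h, dye-loaded 1 h at 37 C and given compound for 5 min at RT, then acetylcholine was added at 50nM. FDSS fluorescence was read 3 min; 15 concentrations, three runs.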

[15] = target: Muscarinic acetylcholine receptor M1 (Homo sapiens) (UniProt P11229); assay: Cholinergic receptor muscarinic 1 (CHRM1) small molecule agonists, cell-based qHTS assay (AID 1963589); further: nearly all actives have a fitted effect of over 35% in size
Method in brief: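 Agonist-mode qHTS in CHO cells stably carrying human muscarinic M1. Intracellular calcium is tracked by fluorescence every second after compound transfer; each compound runs at 15 concentrations in three independent runs.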

[16] = cAMP Responsive Elements (CRE) small molecule agonists, cell-based qHTS assay (AID 1963590)
Method in brief: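 Agonist mode qHTS in CRE-bla HEK 293T cells: compounds dosed from DMSO for 3 h at 37 C/5% CO2, followed by LiveBLAzer B/G FRET substrate for 2 h at room temperature.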

[17] = cAMP Responsive Elements (CRE) small molecule antagonists, cell-based qHTS assay (AID 1963591; active means well fitted inhibition curve with a large enough effect in the signal ratio in the repeat runs, not every such curve was filed as active; the % refers to the signal ratio)
Method in brief: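 Antagonist mode: test compounds are co-incubated with the adenylyl cyclase activator NKH477 (0.25 uM final) on CRE-bla HEK293T cells for 3 h at 37 °C, followed by LiveBLAzer substrate loading.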

[18] = target: Beta-2 adrenergic receptor (Homo sapiens) (UniProt P07550); assay: Adrenergic beta2 receptor (ADRB2) small molecule antagonists, cell-based qHTS assay (AID 1963592); further: series mostly up to about 92 µM; nearly all actives have a fitted effect of over 50% in size
Method in brief: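 Cells (CHO, stable ADRB2 overexpression) incubated 18-20hr at 37C; compounds added from DMSO; agonist mix (1nM isoproterenol, 100uM IBMX, 25uM Ro-20-1724) added; 0.5hr RT; d2-cAMP and anti-cAMP-cryptate added; 1hr RT; 665/615 nm read.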

[19] = target: D(2) dopamine receptor (Homo sapiens) (UniProt P14416); assay: Dopamine D2 receptor (DRD2) small molecule agonists, cell-based qHTS assay (AID 1963594); further: nearly all actives have a fitted effect of over 35% in size
Method in brief: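 HEK293 cells stably expressing DRD2 were cultured 24 h at 37 C, then given Ro20-1724 (0.1 mM final) and compounds for 10 min at room temperature. NKH477 (200nM) was then added for 30 min. cAMP was read by HTRF.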

[20] = target: D(2) dopamine receptor (Homo sapiens) (UniProt P14416); assay: Dopamine D2 receptor (DRD2) small molecule antagonists, cell-based qHTS assay (AID 1963595; active means well fitted inhibition curve with a large enough effect in the signal ratio in the repeat runs, with a control signal flat; the % refers to the signal ratio)
Method in brief: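 HTRF cAMP read-out at 665 and 620 nm emission (340 nm excitation). Antagonist mode: compounds were tested against 12 nM quinpirole in DRD2-HEK293 cells, with 200 nM NKH477 raising cAMP and 0.1 mM Ro20-1724 blocking its breakdown.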
On the % scale 0 is the no-effect control and ±100 the full control effect.

Chain of 5-hydroxytryptamine receptor 2A (Homo sapiens) (P28223 whole entry, looked up): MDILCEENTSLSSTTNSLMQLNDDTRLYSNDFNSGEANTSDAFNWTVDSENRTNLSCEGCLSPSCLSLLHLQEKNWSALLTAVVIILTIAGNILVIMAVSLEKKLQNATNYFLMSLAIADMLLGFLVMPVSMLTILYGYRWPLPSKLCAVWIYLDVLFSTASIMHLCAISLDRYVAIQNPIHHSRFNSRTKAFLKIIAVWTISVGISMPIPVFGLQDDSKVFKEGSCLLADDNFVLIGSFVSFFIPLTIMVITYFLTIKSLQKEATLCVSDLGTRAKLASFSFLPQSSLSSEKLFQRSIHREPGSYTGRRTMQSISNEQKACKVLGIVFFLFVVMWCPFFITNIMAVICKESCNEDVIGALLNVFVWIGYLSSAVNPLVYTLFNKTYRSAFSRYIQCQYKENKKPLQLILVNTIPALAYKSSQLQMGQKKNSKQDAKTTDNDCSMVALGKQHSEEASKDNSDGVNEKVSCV
Chain of Beta-2 adrenergic receptor (Homo sapiens) (P07550 whole entry, looked up): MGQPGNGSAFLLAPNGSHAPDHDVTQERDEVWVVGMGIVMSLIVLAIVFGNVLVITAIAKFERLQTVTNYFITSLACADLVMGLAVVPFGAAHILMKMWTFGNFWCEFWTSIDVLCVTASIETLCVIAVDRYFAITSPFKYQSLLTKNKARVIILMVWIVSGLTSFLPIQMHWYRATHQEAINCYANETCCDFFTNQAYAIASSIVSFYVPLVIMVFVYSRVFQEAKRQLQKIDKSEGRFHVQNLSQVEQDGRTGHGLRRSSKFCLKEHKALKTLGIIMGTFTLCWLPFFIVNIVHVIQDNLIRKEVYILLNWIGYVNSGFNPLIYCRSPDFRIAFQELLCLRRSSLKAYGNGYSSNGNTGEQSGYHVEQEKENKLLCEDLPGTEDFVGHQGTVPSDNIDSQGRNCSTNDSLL
Chain of KiSS-1 receptor (Homo sapiens) (Q969F8 whole entry, looked up): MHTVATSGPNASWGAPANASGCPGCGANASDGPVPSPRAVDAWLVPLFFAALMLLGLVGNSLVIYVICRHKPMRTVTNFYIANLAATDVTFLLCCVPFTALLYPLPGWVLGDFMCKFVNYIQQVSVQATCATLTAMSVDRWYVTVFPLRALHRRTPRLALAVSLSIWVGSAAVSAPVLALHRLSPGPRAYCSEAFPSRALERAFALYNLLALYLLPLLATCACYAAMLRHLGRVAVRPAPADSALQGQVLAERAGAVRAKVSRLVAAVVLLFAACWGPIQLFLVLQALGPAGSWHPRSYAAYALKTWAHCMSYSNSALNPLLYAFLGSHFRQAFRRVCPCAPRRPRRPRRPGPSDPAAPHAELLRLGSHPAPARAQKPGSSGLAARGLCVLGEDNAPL
Chain of Muscarinic acetylcholine receptor M1 (Homo sapiens) (P11229 whole entry, looked up): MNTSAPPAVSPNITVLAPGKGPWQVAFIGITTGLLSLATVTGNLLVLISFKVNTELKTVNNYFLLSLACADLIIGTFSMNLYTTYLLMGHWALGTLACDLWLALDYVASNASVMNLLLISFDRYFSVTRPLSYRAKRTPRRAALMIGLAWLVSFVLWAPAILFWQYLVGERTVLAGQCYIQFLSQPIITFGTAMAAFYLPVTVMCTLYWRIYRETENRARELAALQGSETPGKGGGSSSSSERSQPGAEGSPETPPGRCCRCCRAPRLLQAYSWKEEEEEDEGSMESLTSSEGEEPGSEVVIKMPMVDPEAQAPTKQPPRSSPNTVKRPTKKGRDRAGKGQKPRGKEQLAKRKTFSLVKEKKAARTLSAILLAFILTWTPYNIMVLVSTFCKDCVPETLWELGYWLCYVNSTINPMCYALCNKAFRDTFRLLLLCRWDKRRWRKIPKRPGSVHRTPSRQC
Chain of D(2) dopamine receptor (Homo sapiens) (P14416 whole entry, looked up): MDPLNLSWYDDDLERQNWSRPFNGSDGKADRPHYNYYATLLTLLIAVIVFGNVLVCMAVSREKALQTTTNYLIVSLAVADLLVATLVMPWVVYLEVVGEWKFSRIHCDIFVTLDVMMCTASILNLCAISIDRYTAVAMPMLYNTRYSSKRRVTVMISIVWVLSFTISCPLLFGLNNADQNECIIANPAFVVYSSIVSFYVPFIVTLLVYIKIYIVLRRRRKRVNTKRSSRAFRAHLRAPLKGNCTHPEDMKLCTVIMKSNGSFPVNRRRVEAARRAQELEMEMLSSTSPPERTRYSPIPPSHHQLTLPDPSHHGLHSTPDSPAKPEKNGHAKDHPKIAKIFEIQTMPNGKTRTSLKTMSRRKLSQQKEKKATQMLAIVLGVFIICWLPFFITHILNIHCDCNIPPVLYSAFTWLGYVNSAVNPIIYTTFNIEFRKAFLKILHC
Chain of Gonadotropin-releasing hormone receptor (Homo sapiens) (P30968 whole entry, looked up): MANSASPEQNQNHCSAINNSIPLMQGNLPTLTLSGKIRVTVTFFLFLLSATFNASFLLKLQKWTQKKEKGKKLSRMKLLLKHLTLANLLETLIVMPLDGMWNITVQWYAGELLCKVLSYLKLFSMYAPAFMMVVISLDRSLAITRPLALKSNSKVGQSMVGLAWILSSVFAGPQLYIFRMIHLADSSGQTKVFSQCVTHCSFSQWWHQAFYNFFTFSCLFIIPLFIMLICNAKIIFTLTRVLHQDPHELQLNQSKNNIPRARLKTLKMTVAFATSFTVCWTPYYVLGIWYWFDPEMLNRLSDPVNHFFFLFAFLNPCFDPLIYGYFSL

O=c1cc[nH]cc1
inactive: Potency [1] | Potency [2] | Potency [3] | outcome [4] | outcome [5] | Potency [6] | Potency [7] | Potency [8] | Potency [9] | Potency [10] | Potency [11] | Potency [12] | Potency [13] | Potency [14] | Potency [15] | Potency [16] | Potency [17] | Potency [18] | Potency [19] | Potency [20]

Cc1cc(C)cc([N+](=O)[O-])c1
inactive: Potency [1] | Potency [2] | Potency [3] | outcome [4] | outcome [5] | Potency [6] | Potency [7] | Potency [8] | Potency [9] | Potency [10] | Potency [11] | Potency [12] | Potency [13] | Potency [14] | Potency [15] | Potency [16] | Potency [17] | Potency [18] | Potency [19]

CC(C)CCCC(C)NCCC(C)C (stereo unspecified)
inactive: Potency [1] | Potency [2] | Potency [3] | outcome [4] | outcome [5] | Potency [6] | Potency [7] | Potency [8] | Potency [9] | Potency [10] | Potency [11] | Potency [12] | Potency [13] | Potency [14] | Potency [15] | Potency [16] | Potency [17] | Potency [18] | Potency [19] | Potency [20]

Nc1ccnc(=O)[nH]1
inactive: Potency [1] | Potency [2] | Potency [3] | outcome [4] | outcome [5] | Potency [6] | Potency [7] | Potency [8] | Potency [9] | Potency [10] | Potency [11] | Potency [12] | Potency [13] | Potency [14] | Potency [15] | Potency [16] | Potency [17] | Potency [18] | Potency [19] | Potency [20]

CCCCCCCCCCOc1cc2c(=O)c(C(=O)OCC)c[nH]c2cc1OCC
inactive: activity change, negative = cytotoxicity [1] -4.24% [at 8.39 µM] | activity, positive = activation [2] -2.6% [at 8.39 µM] | activity change [3] 0.343% [at 5.22 µM, hits give high values] | activation [4] -0.128% [at 6.97 µM] | activation [5] 0.101% [at 5.23 µM] | activation [6] 2.59% [at 5.99 µM] | activation [7] 0.878% [at 5.99 µM] | activity change, negative = cytotoxicity [8] 0.282% [at 5.99 µM] | activity change, negative = cytotoxicity [9] 11.2% [at 5.99 µM] | activity change, negative = cytotoxicity [10] -13% [at 5.99 µM] | activation [11] 4.71% [at 5.99 µM] | activity, negative = inhibition [12] 23.4% [at 5.62 µM] | activation [13] 1.5% [at 7.02 µM] | activity, negative = inhibition [14] -9.72% [at 5.58 µM] | activation [15] 0.0185% [at 6.97 µM] | activation [16] 0.069% [at 8.39 µM] | activity change, negative = inhibition [17] 0.102% [at 8.39 µM] | activity change, negative = inhibition [18] 4.81% [at 8.39 µM] | activation [19] -15.9% [at 8.39 µM] | activity change, negative = inhibition [20] 8.14% [at 8.38 µM]

CS(=O)(=O)c1ccc(-c2cn3ccccc3n2)cc1
inactive: Potency [1] | Potency [3] | outcome [4] | outcome [5] | Potency [6] | Potency [7] | Potency [9] | Potency [10] | Potency [11] | Potency [12] | Potency [13] | Potency [14] | Potency [15] | Potency [16] | Potency [17] | Potency [18] | Potency [19]
active: Potency [2] 33.5 µM | Potency [8] 17.8 µM

CCOC(=O)Oc1ccc(CCNC(=O)[C@H](CCSC)NC(C)=O)cc1OC(=O)OCC
inactive: Potency [1] | Potency [2] | Potency [3] | outcome [4] | outcome [5] | Potency [6] | Potency [7] | Potency [8] | Potency [9] | Potency [10] | Potency [11] | Potency [12] | Potency [13] | Potency [14] | Potency [15] | Potency [16] | Potency [17] | Potency [18]
